# Inconclusive results are not listed. Activity calls are given as the source filed them. The calls were made as follows, unless noted: active = hit-call score of the fitted dose curve at least 0.9, where 1 is the maximum; inactive = score below 0.9.
# Legend:
# [1] = target: Myc proto-oncogene protein (Homo sapiens) (UniProt P01106); assay: ATG_Myc_CIS: Attagene CIS-FACTORIAL HepG2 Assay for human Myelocytomatosis (Myc) Proto-Oncogene Transcription Factor (AID 2282990); details: HepG2, Attagene cis-reporter transcription factor activity; actives raise or lower the signal
# Chain of Myc proto-oncogene protein (Homo sapiens) (P01106 whole entry, looked up, the tested form may be a part): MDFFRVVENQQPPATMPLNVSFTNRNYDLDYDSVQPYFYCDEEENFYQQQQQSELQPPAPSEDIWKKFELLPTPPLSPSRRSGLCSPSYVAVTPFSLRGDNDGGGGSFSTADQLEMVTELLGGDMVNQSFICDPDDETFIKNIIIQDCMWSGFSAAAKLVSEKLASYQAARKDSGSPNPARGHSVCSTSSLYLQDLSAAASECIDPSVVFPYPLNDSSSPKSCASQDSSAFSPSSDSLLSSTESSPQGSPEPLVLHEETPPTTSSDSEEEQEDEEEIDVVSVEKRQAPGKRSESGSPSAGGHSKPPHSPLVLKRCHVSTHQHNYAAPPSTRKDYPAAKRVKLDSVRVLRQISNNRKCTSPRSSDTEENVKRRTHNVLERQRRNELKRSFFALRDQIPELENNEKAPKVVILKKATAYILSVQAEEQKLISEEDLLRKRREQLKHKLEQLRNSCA
# Method in brief: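 After 24 h chemical treatment of HepG2 cells carrying multiplexed cis-regulated reporter constructs, reporter transcripts quantified by RT-PCR and capillary electrophoresis of fluorescent fragments. Gain or loss fitted against DMSO baseline.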
# [2] = ATG_NF_kB_CIS: Attagene CIS-FACTORIAL HepG2 Assay for human Nuclear Factor Kappa B (NF-kB) (AID 2282991); details: HepG2 Attagene cis-factorial NF-kB reporter mRNA; actives raise or lower the signal
# Method in brief: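 Read-out: reporter transcript levels quantified by RT-PCR plus capillary electrophoresis of 6-FAM-labelled, HpaI-cut fragments. Transfected HepG2 cells, 24 h compound exposure, endogenous NF-kB-driven cis element; gain or loss scored versus DMSO.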
# [3] = ATG_NRF2_ARE_CIS: Attagene CIS-FACTORIAL HepG2 Assay for human Nuclear Factor Erythroid 2 Related Factor 2 (NFR2) response to Antioxidant Response Elements (ARE) (AID 2282992); details: HepG2 Attagene ARE/NRF2 reporter, transcription factor activity; actives raise or lower the signal;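 as to AC50: reporter mRNA level measured by RT-PCR and capillary electrophoresis fluorescence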
# Method in brief: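 Multiplexed reporter mRNA profiling in HepG2 after a 24 h chemical exposure. Curves fitted in both directions relative to DMSO negative control.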
# [4] = ATG_Oct_MLP_CIS: Attagene CIS-FACTORIAL HepG2 Assay for human Octamer-Binding Transcription Factor (Oct) (AID 2282993); details: HepG2 Attagene cis-factorial Oct reporter, mRNA; actives raise or lower the signal
# Method in brief: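 Using HepG2 cells bearing transfected cis-reporter constructs, mRNA induction was read after 24 h by fluorescent RT-PCR and capillary electrophoresis, with DMSO defining baseline for gain- or loss-of-signal fits.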
# [5] = BSK_3C_TissueFactor: BioMAP Diversity Plus: 3C Assay for Tissue Factor Biomarker Activity (AID 2282997); details: BioMAP 3C HUVEC, tissue factor biomarker readout; actives raise or lower the signal
# Method in brief: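 ELISA read-out of Tissue Factor levels on human umbilical vein endothelium collected 24 h after chemical dosing. Gain or loss of signal was fitted relative to DMSO.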
# [6] = BSK_3C_uPAR: BioMAP Diversity Plus: 3C Assay for Urokinase-type plasminogen activator receptor (uPAR) Biomarker Activity (AID 2282998); details: BioMAP 3C HUVEC, uPAR biomarker ELISA; actives raise or lower the signal
# Method in brief: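 In this endothelial cell-based assay, human umbilical vein primary cells were treated with chemicals and harvested at 24 h. uPAR was quantified using ELISA, with gains or losses fitted relative to DMSO controls.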
# [7] = BSK_4H_Eotaxin3: BioMAP Diversity Plus: 4H Assay for Eotaxin 3 Biomarker Activity (AID 2283000); details: primary human endothelial cells (HUVEC); actives raise or lower the signal;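 as to outcome: CCL26 protein level quantified by ELISA in parallel with SRB cytotoxicity check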
# Method in brief: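 Chemicals were added to human umbilical vein endothelium cultures, and Eotaxin-3 was quantified by ELISA at 24 h. Values were derived by bidirectional fitting with DMSO serving as negative control and activity baseline.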
# [8] = target: human Peroxisome Proliferator-activated Receptor delta (PPARd), PPARD (gene 5467) (UniProt Q03181); assay: ATG_PPARd_TRANS: Attagene TRANS-FACTORIAL HepG2 Assay for human Peroxisome Proliferator-activated Receptor delta (PPARd) (AID 2283002; active = hit-call score of the fitted dose curve at least 0.9, where 1 is the maximum)
# Chain of human Peroxisome Proliferator-activated Receptor delta (PPARd), PPARD (gene 5467) (Q03181 whole entry, looked up, the tested form may be a part): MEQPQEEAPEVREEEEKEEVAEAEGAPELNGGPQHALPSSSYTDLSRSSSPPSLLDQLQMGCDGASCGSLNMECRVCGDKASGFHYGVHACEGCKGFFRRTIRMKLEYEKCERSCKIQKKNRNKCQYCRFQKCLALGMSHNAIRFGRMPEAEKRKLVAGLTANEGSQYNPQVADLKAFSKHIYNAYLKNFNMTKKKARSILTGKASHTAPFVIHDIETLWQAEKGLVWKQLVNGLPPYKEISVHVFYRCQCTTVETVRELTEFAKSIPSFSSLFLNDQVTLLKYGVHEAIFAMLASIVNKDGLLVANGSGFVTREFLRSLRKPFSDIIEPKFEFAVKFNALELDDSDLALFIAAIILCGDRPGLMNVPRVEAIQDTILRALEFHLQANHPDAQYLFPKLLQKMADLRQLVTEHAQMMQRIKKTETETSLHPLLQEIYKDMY
# Method in brief: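 Read-out is induced reporter mRNA, quantified by RT-PCR with fluorescent labelling and capillary electrophoresis after 24 h dosing. Cells are HepG2 transiently carrying multiple GAL4-UAS reporter units driven by exogenous NR-GAL4 chimeras; DMSO serves as baseline.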
# [9] = read-out: Intercellular Adhesion Molecule 1 (ICAM1), ICAM1 (gene 3383); assay: BSK_3C_ICAM1: BioMAP Diversity Plus: 3C Assay for Intercellular Adhesion Molecule 1 (ICAM1) Biomarker Activity (AID 2283003); details: primary human endothelial cells (HUVEC); actives raise or lower the signal
# Method in brief: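 HUVEC primary cells stimulated under 3C conditions; ICAM1 measured by ELISA 24 h after compound dosing. Curves fitted bidirectionally against the DMSO baseline. Overt cytotoxicity checked by SRB staining of parallel cultures.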
# [10] = BSK_3C_Proliferation: Cell Proliferation Assessment in the BioMAP Diversity Plus: 3C Assay (AID 2283006); details: primary human endothelial cells (HUVEC);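 as to AC50: potency may reflect either rise or fall in cell number versus DMSO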
# Method in brief: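 Subconfluent HUVEC (3C system) cultured with chemical; relative cell number read at 48 h by sulforhodamine B total-protein staining (0.1% SRB after 10% TCA fixation, 560 nm). Bidirectional fit relative to DMSO.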
# [11] = target: Peroxisome proliferator-activated receptor gamma (Homo sapiens) (UniProt P37231); assay: ATG_PPARg_TRANS: Attagene TRANS-FACTORIAL HepG2 Assay for human Peroxisome Proliferator-activated Receptor-gamma (PPARg) (AID 2283007; active = hit-call score of the fitted dose curve at least 0.9, where 1 is the maximum)
# Chain of Peroxisome proliferator-activated receptor gamma (Homo sapiens) (P37231 whole entry, looked up, the tested form may be a part): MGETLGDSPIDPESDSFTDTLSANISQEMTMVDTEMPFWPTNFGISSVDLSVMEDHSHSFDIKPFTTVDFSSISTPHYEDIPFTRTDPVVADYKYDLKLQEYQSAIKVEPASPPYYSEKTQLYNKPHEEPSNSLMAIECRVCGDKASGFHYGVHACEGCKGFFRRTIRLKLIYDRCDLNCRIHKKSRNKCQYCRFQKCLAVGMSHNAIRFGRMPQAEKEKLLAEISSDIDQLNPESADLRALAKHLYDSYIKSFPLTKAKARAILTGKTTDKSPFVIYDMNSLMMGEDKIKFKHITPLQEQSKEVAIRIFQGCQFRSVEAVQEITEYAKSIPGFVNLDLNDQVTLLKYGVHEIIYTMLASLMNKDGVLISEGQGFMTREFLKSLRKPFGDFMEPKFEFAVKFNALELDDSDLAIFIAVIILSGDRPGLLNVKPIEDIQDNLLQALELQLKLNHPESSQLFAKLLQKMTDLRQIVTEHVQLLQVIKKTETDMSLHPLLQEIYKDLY
# Method in brief: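 Read-out: reporter mRNA induction, detected by fluorescence after RT-PCR and capillary electrophoresis. Transiently transfected human HepG2 liver cells carrying a chimeric NR-Gal4 construct were dosed for 24 h; activity was fitted upward relative to DMSO.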
# [12] = target: Nuclear receptor subfamily 1 group I member 2 (Homo sapiens) (UniProt O75469); assay: ATG_PXR_TRANS: Attagene TRANS-FACTORIAL HepG2 Assay for human Pregnane X Receptor (PXR) (AID 2283008; active = hit-call score of the fitted dose curve at least 0.9, where 1 is the maximum)
# Chain of Nuclear receptor subfamily 1 group I member 2 (Homo sapiens) (O75469 whole entry, looked up, the tested form may be a part): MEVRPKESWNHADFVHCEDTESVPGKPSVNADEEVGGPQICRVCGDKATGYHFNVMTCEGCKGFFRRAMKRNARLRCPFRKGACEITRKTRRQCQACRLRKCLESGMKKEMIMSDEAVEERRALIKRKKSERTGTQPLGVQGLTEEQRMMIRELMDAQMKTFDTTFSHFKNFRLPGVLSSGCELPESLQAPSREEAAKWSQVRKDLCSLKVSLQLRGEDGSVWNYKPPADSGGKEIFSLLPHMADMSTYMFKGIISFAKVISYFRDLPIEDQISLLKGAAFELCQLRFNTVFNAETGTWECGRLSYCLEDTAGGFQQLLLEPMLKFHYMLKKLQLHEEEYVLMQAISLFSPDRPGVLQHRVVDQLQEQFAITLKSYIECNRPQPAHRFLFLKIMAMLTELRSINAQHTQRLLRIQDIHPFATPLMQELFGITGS
# Method in brief: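 Measures mRNA induction of a GAL4-UAS-driven reporter in human HepG2 cells transiently expressing PXR fused to Gal4, following 24 h treatment. DMSO served as negative control and baseline.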
# [13] = target: Cellular tumor antigen p53 (Homo sapiens) (UniProt P04637); assay: ATG_p53_CIS: Attagene CIS-FACTORIAL HepG2 Assay for human p53 Transcription Factor (AID 2282994); details: HepG2 p53 cis-element reporter, Attagene mRNA; actives raise or lower the signal
# Chain of Cellular tumor antigen p53 (Homo sapiens) (P04637 whole entry, looked up): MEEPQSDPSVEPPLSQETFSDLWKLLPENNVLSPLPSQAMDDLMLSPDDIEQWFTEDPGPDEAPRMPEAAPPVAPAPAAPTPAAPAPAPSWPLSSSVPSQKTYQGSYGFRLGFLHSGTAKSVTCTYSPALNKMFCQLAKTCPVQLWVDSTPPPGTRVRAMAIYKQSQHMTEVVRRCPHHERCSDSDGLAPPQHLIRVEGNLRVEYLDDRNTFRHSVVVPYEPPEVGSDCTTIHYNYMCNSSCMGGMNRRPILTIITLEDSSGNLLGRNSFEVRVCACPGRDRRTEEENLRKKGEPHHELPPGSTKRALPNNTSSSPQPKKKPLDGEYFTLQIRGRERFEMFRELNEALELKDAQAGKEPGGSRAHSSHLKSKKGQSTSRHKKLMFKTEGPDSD
# Method in brief: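 Multiplexed reporter mRNA assay in human HepG2 liver cells; cis-regulated units report endogenous factor activity. Values come from bidirectional curve fitting against DMSO negative control after 24 h treatment.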
# [14] = target: human Peroxisome Proliferator-activated Receptor alpha (PPARa), PPARA (gene 5465) (UniProt Q07869); assay: ATG_PPARa_TRANS: Attagene TRANS-FACTORIAL HepG2 Assay for human Peroxisome Proliferator-activated Receptor alpha (PPARa) (AID 2283001; active = hit-call score of the fitted dose curve at least 0.9, where 1 is the maximum)
# Chain of human Peroxisome Proliferator-activated Receptor alpha (PPARa), PPARA (gene 5465) (Q07869 whole entry, looked up, the tested form may be a part): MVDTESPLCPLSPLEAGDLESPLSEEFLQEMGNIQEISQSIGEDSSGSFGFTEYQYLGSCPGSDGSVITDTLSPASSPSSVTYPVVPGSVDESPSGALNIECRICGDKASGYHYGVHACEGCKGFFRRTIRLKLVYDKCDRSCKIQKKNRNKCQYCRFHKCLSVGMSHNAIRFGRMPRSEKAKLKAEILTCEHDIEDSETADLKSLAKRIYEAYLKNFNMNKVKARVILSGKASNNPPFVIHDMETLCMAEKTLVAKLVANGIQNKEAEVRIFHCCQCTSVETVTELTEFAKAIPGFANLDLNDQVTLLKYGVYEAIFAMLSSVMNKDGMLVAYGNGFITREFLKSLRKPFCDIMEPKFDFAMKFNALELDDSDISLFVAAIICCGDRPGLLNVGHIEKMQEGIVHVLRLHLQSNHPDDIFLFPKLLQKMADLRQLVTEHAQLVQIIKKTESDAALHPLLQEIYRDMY
# Method in brief: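 Read-out is fluorescence of reporter cDNA fragments resolved by capillary electrophoresis after RT-PCR. Human HepG2 liver cells carried transfected PPARa-Gal4 chimera and GAL4-UAS reporter units, treated 24 h; activity scored as increase over DMSO.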
# [15] = target: Retinoic acid receptor alpha (Homo sapiens) (UniProt P10276); assay: ATG_RARa_TRANS: Attagene TRANS-FACTORIAL HepG2 Assay for human Retinoic Acid Receptor alpha (RARa) (AID 2283005; active = hit-call score of the fitted dose curve at least 0.9, where 1 is the maximum)
# Chain of Retinoic acid receptor alpha (Homo sapiens) (P10276 whole entry, looked up, the tested form may be a part): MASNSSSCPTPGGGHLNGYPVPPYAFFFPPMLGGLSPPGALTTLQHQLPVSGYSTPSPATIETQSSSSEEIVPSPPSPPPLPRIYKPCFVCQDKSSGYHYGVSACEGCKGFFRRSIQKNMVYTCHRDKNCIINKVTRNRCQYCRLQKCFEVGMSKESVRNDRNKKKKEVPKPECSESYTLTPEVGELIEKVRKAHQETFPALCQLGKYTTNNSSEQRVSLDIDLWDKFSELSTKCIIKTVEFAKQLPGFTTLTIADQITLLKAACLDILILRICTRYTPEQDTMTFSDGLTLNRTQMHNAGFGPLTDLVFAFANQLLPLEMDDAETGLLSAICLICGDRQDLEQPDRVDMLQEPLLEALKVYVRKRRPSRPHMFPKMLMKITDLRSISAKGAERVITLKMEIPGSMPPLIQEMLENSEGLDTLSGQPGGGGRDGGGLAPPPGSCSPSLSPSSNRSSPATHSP
# Method in brief: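 Reporter transcripts, measured by RT-PCR with fluorescent labeling and capillary electrophoresis after 24 h dosing, reflect activity of an exogenous human RARa–GAL4 fusion in transiently transfected HepG2. Fitted for increase relative to DMSO.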
# [16] = target: human Retinoic Acid Receptor gamma (RARg), RARG (gene 5916) (UniProt P13631); assay: ATG_RARg_TRANS: Attagene TRANS-FACTORIAL HepG2 Assay for human Retinoic Acid Receptor gamma (RARg) (AID 2283009; active = hit-call score of the fitted dose curve at least 0.9, where 1 is the maximum)
# Chain of human Retinoic Acid Receptor gamma (RARg), RARG (gene 5916) (P13631 whole entry, looked up, the tested form may be a part): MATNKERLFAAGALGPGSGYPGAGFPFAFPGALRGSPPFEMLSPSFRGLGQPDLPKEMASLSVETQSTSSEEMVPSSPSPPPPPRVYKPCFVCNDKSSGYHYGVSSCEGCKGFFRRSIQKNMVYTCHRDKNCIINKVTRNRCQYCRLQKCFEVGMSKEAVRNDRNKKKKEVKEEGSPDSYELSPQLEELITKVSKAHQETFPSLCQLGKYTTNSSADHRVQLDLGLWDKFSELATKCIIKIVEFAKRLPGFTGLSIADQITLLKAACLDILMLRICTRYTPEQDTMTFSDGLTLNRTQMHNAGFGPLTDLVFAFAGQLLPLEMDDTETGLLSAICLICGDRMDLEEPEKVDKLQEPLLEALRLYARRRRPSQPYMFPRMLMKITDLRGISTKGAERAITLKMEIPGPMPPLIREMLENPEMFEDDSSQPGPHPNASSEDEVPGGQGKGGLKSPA
# Method in brief: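 HepG2 transiently transfected with GAL4-UAS reporter units and chimeric NR-Gal4 constructs; 24 h compound exposure. Reporter mRNA quantified by RT-PCR, FAM labeling, HpaI digestion and capillary electrophoresis; gain-of-signal versus DMSO.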
# [17] = BSK_3C_VCAM1: BioMAP Diversity Plus: 3C Assay for Vascular cell adhesion molecule 1 (VCAM1) Biomarker Activity (AID 2282999); details: BioMAP 3C HUVEC, VCAM1 ELISA, cytokine-stimulated; actives raise or lower the signal
# Method in brief: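 Endothelial cells from human umbilical vein are treated with test chemical. At 24 h, VCAM-1 is measured by ELISA, and responses in either direction are fitted relative to DMSO.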
smiles,measurement,setting,value
CCC(C)(CC)c1cc(NC(=O)c2c(OC)cccc2OC)on1,outcome,[1],inactive
same,outcome,[2],inactive
same,AC50,[3],0.289 µM (active)
same,AC50,[4],1.64 µM (active)
same,outcome,[5],inactive
same,outcome,[6],inactive
same,outcome,[7],inactive
same,outcome,[8],inactive
same,outcome,[9],inactive
same,outcome,[10],inactive
same,outcome,[11],inactive
same,AC50,[12],0.692 µM (active)
CCCCCCCCCC[N+](C)(C)CCCCCCCCCC,AC50,[1],7.82 µM (active)
same,outcome,[2],inactive
same,AC50,[3],3.63 µM (active)
same,AC50,[4],3.99 µM (active)
same,AC50,[13],100 µM (active)
same,AC50,[5],4.21 µM (active)
same,AC50,[6],2.43 µM (active)
same,AC50,[7],4.08 µM (active)
same,outcome,[14],inactive
same,outcome,[15],inactive
same,AC50,[10],1.8 µM (active)
same,outcome,[11],inactive
same,outcome,[12],inactive
same,outcome,[16],inactive
CCOCCOC(C)=O,outcome,[1],inactive
same,outcome,[3],inactive
same,outcome,[4],inactive
same,outcome,[13],inactive
same,outcome,[5],inactive
same,outcome,[6],inactive
same,outcome,[17],inactive
same,outcome,[7],inactive
same,outcome,[8],inactive
same,outcome,[10],inactive
same,outcome,[11],inactive
same,outcome,[12],inactive
Cc1ccccc1[N+](=O)[O-],outcome,[1],inactive
same,outcome,[2],inactive
same,outcome,[3],inactive
same,outcome,[4],inactive
same,outcome,[13],inactive
same,outcome,[5],inactive
same,outcome,[6],inactive
same,outcome,[7],inactive
same,outcome,[14],inactive
same,outcome,[10],inactive
